Data on 20 compounds can be found in the supplement of paper PMC6992640.

The test system of the assay is WHIM30 (cells of a triple-negative basal-like breast cancer xenograft). The experiment in a line: cell viability of combination (% of vehicle); higher = less cytotoxic. To be noted: 1 µM; 72 h; partner dose: 10 nM. The protocol: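 PDX cells were treated for 72 h with each drug at 1 µM plus carfilzomib (10 nM; 100 nM for WHIM2). Luciferase viability is expressed as percent of vehicle.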
With `COC1=C(OC)C(=O)C(CCCCCCCCCCO)=C(C)C1=O` [Idebenone] + CC(C)C[C@H](NC(=O)[C@H](CCc1ccccc1)NC(=O)CN1CCOCC1)C(=O)N[C@@H](Cc1ccccc1)C(=O)N[C@@H](CC(C)C)C(=O)[C@@]1(C)CO1 [Carfilzomib], the “cell viability of combination” value was 17.5. The figure for `COc1ccc(C[C@H](N)C(=O)N[C@@H]2[C@H](O)[C@H](n3cnc4c(N(C)C)ncnc43)O[C@@H]2CO)cc1.Cl.Cl` [Puromycin dihydrochloride] + CC(C)C[C@H](NC(=O)[C@H](CCc1ccccc1)NC(=O)CN1CCOCC1)C(=O)N[C@@H](Cc1ccccc1)C(=O)N[C@@H](CC(C)C)C(=O)[C@@]1(C)CO1 [Carfilzomib] is 5.17. With `CC(=O)c1cc2c(o1)C(=O)c1ccccc1C2=O` [Napabucasin] + CC(C)C[C@H](NC(=O)[C@H](CCc1ccccc1)NC(=O)CN1CCOCC1)C(=O)N[C@@H](Cc1ccccc1)C(=O)N[C@@H](CC(C)C)C(=O)[C@@]1(C)CO1 [Carfilzomib], the “cell viability of combination” value turned out to be 5.17.

On to `CC(C)CC(NC(=O)CNC(=O)c1cc(Cl)ccc1Cl)B(O)O` (stereo not given) + CC(C)C[C@H](NC(=O)[C@H](CCc1ccccc1)NC(=O)CN1CCOCC1)C(=O)N[C@@H](Cc1ccccc1)C(=O)N[C@@H](CC(C)C)C(=O)[C@@]1(C)CO1 [Carfilzomib], for which the “cell viability of combination” value turned out to be 9.5. As to `O=C(O)CO.[NH2-].[NH2-].[Pt+2]` [Nedaplatin] + CC(C)C[C@H](NC(=O)[C@H](CCc1ccccc1)NC(=O)CN1CCOCC1)C(=O)N[C@@H](Cc1ccccc1)C(=O)N[C@@H](CC(C)C)C(=O)[C@@]1(C)CO1 [Carfilzomib], the “cell viability of combination” value was 16.4. The figure for `Clc1ccc(C(Cn2ccnc2)OCc2c(Cl)cccc2Cl)c(Cl)c1.O=[N+]([O-])O` (stereo not given) [Isoconazole nitrate] + CC(C)C[C@H](NC(=O)[C@H](CCc1ccccc1)NC(=O)CN1CCOCC1)C(=O)N[C@@H](Cc1ccccc1)C(=O)N[C@@H](CC(C)C)C(=O)[C@@]1(C)CO1 [Carfilzomib] is 16.4; for `Cc1ccc(C(=O)N(CCCN)C(c2nc3cc(Cl)ccc3c(=O)n2Cc2ccccc2)C(C)C)cc1` (stereo not given) + CC(C)C[C@H](NC(=O)[C@H](CCc1ccccc1)NC(=O)CN1CCOCC1)C(=O)N[C@@H](Cc1ccccc1)C(=O)N[C@@H](CC(C)C)C(=O)[C@@]1(C)CO1 [Carfilzomib] it is 19.6. With `O=C(NN=Cc1ccc([N+](=O)[O-])o1)c1ccc(O)cc1` [Nifuroxazide] + CC(C)C[C@H](NC(=O)[C@H](CCc1ccccc1)NC(=O)CN1CCOCC1)C(=O)N[C@@H](Cc1ccccc1)C(=O)N[C@@H](CC(C)C)C(=O)[C@@]1(C)CO1 [Carfilzomib] the figure was 12.5. With `COc1cccc2c1C(=O)c1c(O)c3c(c(O)c1C2=O)CC(O)(C(=O)CO)CC3OC1CC(N)C(O)C(C)O1.Cl` (stereo not given) [Epirubicin HCl] + CC(C)C[C@H](NC(=O)[C@H](CCc1ccccc1)NC(=O)CN1CCOCC1)C(=O)N[C@@H](Cc1ccccc1)C(=O)N[C@@H](CC(C)C)C(=O)[C@@]1(C)CO1 [Carfilzomib] the figure was 5.02. For `CNC1CCC(c2ccc(Cl)c(Cl)c2)c2ccccc21.Cl` (stereo not given) [Sertraline HCl] + CC(C)C[C@H](NC(=O)[C@H](CCc1ccccc1)NC(=O)CN1CCOCC1)C(=O)N[C@@H](Cc1ccccc1)C(=O)N[C@@H](CC(C)C)C(=O)[C@@]1(C)CO1 [Carfilzomib], the “cell viability of combination” value was found to be 11. The figure for `CC1=CC(=O)c2ccccc2C1=O` [Menadione] + CC(C)C[C@H](NC(=O)[C@H](CCc1ccccc1)NC(=O)CN1CCOCC1)C(=O)N[C@@H](Cc1ccccc1)C(=O)N[C@@H](CC(C)C)C(=O)[C@@]1(C)CO1 [Carfilzomib] is 21.4.

Regarding `COC(=O)NC(C(=O)N1CCCC1c1ncc(-c2ccc(-c3ccc(-c4cnc(C5CCCN5C(=O)C(NC(=O)OC)C(C)C)[nH]4)cc3)cc2)[nH]1)C(C)C` (stereo not given) + CC(C)C[C@H](NC(=O)[C@H](CCc1ccccc1)NC(=O)CN1CCOCC1)C(=O)N[C@@H](Cc1ccccc1)C(=O)N[C@@H](CC(C)C)C(=O)[C@@]1(C)CO1 [Carfilzomib], the “cell viability of combination” value was 25.3. With `CC(CCC(=O)O)C1CCC2C3CCC4CC(O)CCC4(C)C3CCC12C` (stereo not given) [Lithocholic Acid] + CC(C)C[C@H](NC(=O)[C@H](CCc1ccccc1)NC(=O)CN1CCOCC1)C(=O)N[C@@H](Cc1ccccc1)C(=O)N[C@@H](CC(C)C)C(=O)[C@@]1(C)CO1 [Carfilzomib] the figure was 21.6; with `Cc1nc(NC(=O)N2CCCC2C(N)=O)sc1-c1ccnc(C(C)(C)C(F)(F)F)c1` (stereo not given) + CC(C)C[C@H](NC(=O)[C@H](CCc1ccccc1)NC(=O)CN1CCOCC1)C(=O)N[C@@H](Cc1ccccc1)C(=O)N[C@@H](CC(C)C)C(=O)[C@@]1(C)CO1 [Carfilzomib], 20.

For the compound `C#Cc1cccc(Nc2ncnc3cc(OCCOC)c(OCCOC)cc23)c1.Cl` [Erlotinib Hydrochloride] + CC(C)C[C@H](NC(=O)[C@H](CCc1ccccc1)NC(=O)CN1CCOCC1)C(=O)N[C@@H](Cc1ccccc1)C(=O)N[C@@H](CC(C)C)C(=O)[C@@]1(C)CO1 [Carfilzomib], the “cell viability of combination” value was determined as 26.3. Regarding `CO[C@H]1C[C@@H]2CC[C@@H](C)[C@@](O)(O2)C(=O)C(=O)N2CCCC[C@H]2C(=O)O[C@H]([C@H](C)C[C@@H]2CC[C@@H](OC(=O)C(C)(CO)CO)[C@H](OC)C2)CC(=O)[C@H](C)/C=C(\C)[C@@H](O)[C@@H](OC)C(=O)[C@H](C)C[C@H](C)/C=C/C=C/C=C/1C` [Temsirolimus] + CC(C)C[C@H](NC(=O)[C@H](CCc1ccccc1)NC(=O)CN1CCOCC1)C(=O)N[C@@H](Cc1ccccc1)C(=O)N[C@@H](CC(C)C)C(=O)[C@@]1(C)CO1 [Carfilzomib], the “cell viability of combination” value was 23.9. The figure for `CCOC(=O)c1c(CSc2ccccc2)n(C)c2cc(Br)c(O)c(CN(C)C)c12.Cl` [Arbidol HCl] + CC(C)C[C@H](NC(=O)[C@H](CCc1ccccc1)NC(=O)CN1CCOCC1)C(=O)N[C@@H](Cc1ccccc1)C(=O)N[C@@H](CC(C)C)C(=O)[C@@]1(C)CO1 [Carfilzomib] is 22; for `Cl.Nc1ccn(C2OC(CO)C(O)C2O)c(=O)n1` (stereo not given) [Cytarabine hydrochloride] + CC(C)C[C@H](NC(=O)[C@H](CCc1ccccc1)NC(=O)CN1CCOCC1)C(=O)N[C@@H](Cc1ccccc1)C(=O)N[C@@H](CC(C)C)C(=O)[C@@]1(C)CO1 [Carfilzomib] it is 18.8.

On to `COC(=O)C1=C(C)NC(C)=C(C(=O)OC2CCCN(Cc3ccccc3)C2)C1c1cccc([N+](=O)[O-])c1.Cl` (stereo not given) [Benidipine HCl] + CC(C)C[C@H](NC(=O)[C@H](CCc1ccccc1)NC(=O)CN1CCOCC1)C(=O)N[C@@H](Cc1ccccc1)C(=O)N[C@@H](CC(C)C)C(=O)[C@@]1(C)CO1 [Carfilzomib], for which the “cell viability of combination” value stood at 13.6. For the compound `CN(C)CCOc1ccc(C(=C(CCCl)c2ccccc2)c2ccccc2)cc1.O=C(O)CC(O)(CC(=O)O)C(=O)O` [Toremifene Citrate] + CC(C)C[C@H](NC(=O)[C@H](CCc1ccccc1)NC(=O)CN1CCOCC1)C(=O)N[C@@H](Cc1ccccc1)C(=O)N[C@@H](CC(C)C)C(=O)[C@@]1(C)CO1 [Carfilzomib], the “cell viability of combination” value stood at 17.1.
